BoNT A protease – blocks Botulinum neurotoxin A light chain protease. actives 0.17% (n = 360,000). inhibition, % at 10 µM. multiplex microsphere protease substrate cleavage, flow cytometry. AID 588499; further: plate controls were buffer without enzyme for full effect and enzyme alone for no effect
BoNT-F LC inh – inhibitors of Botulinum neurotoxin F light chain protease. Multiplex microsphere protease cleavage assay, flow cytometry. actives 0.22% (n = 360,000). inhibition, % at 10 µM; in the data active means inhibition above about 35%, passing the limit was not always enough; inconclusive means no clear call, values can overlap the other calls; further: plate controls were buffer without enzyme for full effect and enzyme alone for no effect
Anthrax LF prot – inhibitors of Bacillus anthracis lethal factor protease. multiplex microsphere protease cleavage assay, LF. inhibition, % at 10 µM. actives 0.12% (n = 360,000); further: plate controls were buffer without enzyme for full effect and enzyme alone for no effect
Target sequence (P15917 whole entry, looked up): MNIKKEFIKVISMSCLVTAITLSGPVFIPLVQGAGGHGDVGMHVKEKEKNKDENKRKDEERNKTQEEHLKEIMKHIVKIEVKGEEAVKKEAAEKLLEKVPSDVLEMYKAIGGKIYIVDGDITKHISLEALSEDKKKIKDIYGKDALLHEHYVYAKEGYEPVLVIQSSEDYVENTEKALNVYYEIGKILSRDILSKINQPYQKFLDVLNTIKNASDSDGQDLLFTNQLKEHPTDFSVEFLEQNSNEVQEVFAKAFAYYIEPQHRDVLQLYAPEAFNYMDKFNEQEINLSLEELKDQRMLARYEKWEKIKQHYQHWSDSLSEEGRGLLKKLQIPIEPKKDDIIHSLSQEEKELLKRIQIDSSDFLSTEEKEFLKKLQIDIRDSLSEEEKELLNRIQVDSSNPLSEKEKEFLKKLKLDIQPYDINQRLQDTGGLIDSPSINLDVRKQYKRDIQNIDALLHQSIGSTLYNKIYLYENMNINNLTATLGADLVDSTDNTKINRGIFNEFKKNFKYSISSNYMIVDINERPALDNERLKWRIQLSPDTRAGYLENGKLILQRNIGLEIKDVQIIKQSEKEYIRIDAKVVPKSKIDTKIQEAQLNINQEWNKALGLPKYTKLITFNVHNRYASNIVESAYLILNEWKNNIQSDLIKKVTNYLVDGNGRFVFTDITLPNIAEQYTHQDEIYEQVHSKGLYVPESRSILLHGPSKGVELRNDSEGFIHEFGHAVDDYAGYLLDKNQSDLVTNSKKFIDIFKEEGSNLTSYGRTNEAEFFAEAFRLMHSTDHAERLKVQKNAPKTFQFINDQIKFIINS
MazF activator – increases E. coli MazEF RNase cleavage of RNA; activation, % at 20 µM; actives 0.32% (n = 350,000); FAM/BHQ RNA-DNA oligo cleavage fluorescence, 5 h; P0AE70; in the data active means activation above about 50%
PfHsp40 yeast – rescue of PfHsp40-mediated yeast toxicity; AID 504582; S. cerevisiae expressing PfHsp40, growth rescue, ATP luminescence; growth rescue, % at 12.5 µM; actives 0.68% (n = 340,000); in the data active means growth rescue above about 28%, passing the limit was not always enough; inconclusive means no clear call, values can overlap the other calls;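 further: yeast W303a lacking pdr1 and pdr3 grown in galactose medium; growth measured after three days at 30 °C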
Bead autofluor – flagged as autofluorescent in microsphere protease counterscreen | compound autofluorescence counterscreen, microsphere flow cytometry; hits give high values | fluorescence intensity (test concentration not listed) | actives 3.1% (n = 360,000) | AID 624483; in the data active means fluorescence intensity above about 16000; inconclusive means no clear call, values can overlap the other calls
An asterisk follows results filed as active; ? = inconclusive; . = no result given; ! = not confirmed by another sample. Only some compounds are listed: those with a hit (about 4.3% of all), similar ones and a draw of the others. Unless noted, no stated cut-off is given here; in the data, active means inhibition above about 30%; inconclusive means no clear call, values can overlap the other calls; inactive means below that.

SMILES | BoNT A protease | BoNT-F LC inh | Anthrax LF prot | MazF activator | PfHsp40 yeast | Bead autofluor
CCc1ccc(CN2C(=O)CCC2(C)C(=O)NC2CCCC2)cc1 (stereo unspecified) | 4 | 4 | -10 | 10 | -1 | 15084
Cc1ccc(C2C(=O)N(C3CCC(C)CC3)CC(=O)N2C2CCCC2)cc1 (stereo unspecified) | -4 | -2 | 1 | -5 | 11 | 23411*
COc1cccc(NC(=O)CN2C(=O)C3(OCCCO3)c3ccccc32)c1 | ? | 1 | -3 | -1 | 0 | 22688*
CCOC(=O)/C=C1\SCC(=O)N1CC(=O)c1ccc[nH]1 | 2 | 5 | 2 | 6 | 1 | 21362*
CCn1c(CNC(=O)c2cccs2)nnc1SCC(=O)Nc1cc(Cl)ccc1C | ? | 10 | -2 | -1 | 0 | 21203*
COc1cc(-c2nnc(SCC#CCO)o2)cc(OC)c1OC | 0 | -1 | -2 | -3 | 0 | 22486*
Cc1ccsc1C(=O)N1CCCCCC1(C)C(=O)NCC(C)C (stereo unspecified) | 0 | 0 | 2 | . | . | 3735
CCN1C(=O)/C(=C2/C=Cc3ccccc3N2C)OC1=S | . | . | . | 113* | 1 | .
C#CCOc1ccc(/C=C2/C(=O)N(c3cccc(C(=O)O)c3)N=C2C)cc1OC | 0 | 35* | 2 | 9 | 1 | 3037
COc1ccc(NC(=O)CSc2nc(C(C)C)nc3c2c(=O)n(C)c(=O)n3C)c(OC)c1 | -4 | -20 | -2 | -1 | -1 | 6875
O=C(Nc1c2c(nc3ccccc13)CCCC2)c1cccc([N+](=O)[O-])c1 | 0 | -2 | -1 | 4 | -1 | 2653
N#CC(=C(O)COC(=O)CCCNC(=O)c1ccc(Cl)cc1)c1nc2ccccc2[nH]1 | 0 | -9 | -2 | -4 | 1 | 4461
CCOc1ccc(C2=Nn3c(nnc3-c3ccccc3OC)SC2)cc1 | 1 | 1 | 0 | 7 | -1 | 22729*
COc1ccccc1-c1coc2c(CN3CCCC(C)C3)c(O)ccc2c1=O (stereo unspecified) | -2 | 2 | -1 | -20 | 0 | 3724
COC(=O)c1nn(C)c(=O)[nH]c1=O | 0 | -9 | 0 | 8 | -2 | 2847
O=C(Nc1ccc(Cl)c(C(F)(F)F)c1)C1CCCN(S(=O)(=O)c2cnc[nH]2)C1 (stereo unspecified) | -1 | -4 | -3 | -1 | 0 | 20180*
O=C(NNC(=O)c1cccc2ccccc12)c1ccc(Br)cc1 | -1 | 0 | -7 | 66* | 0 | 4268
O=C(CNC(=O)c1ccc(S(=O)(=O)N2CCCC2)cc1)N/N=C/c1ccc(Cl)cc1 | -1 | -8 | 1 | 5 | 0 | 9154
CCOc1cc2c3c(c1)C1(Nc4ccccc4S1)C(=O)N3C(C)(C)CC2C (stereo unspecified) | ? | -3 | -2 | 10 | 0 | 23624*
O=[N+]([O-])c1ccc(S(=O)(=O)c2cccc(C(F)(F)F)c2)nc1 | . | . | . | 4 | 42* | .
Cc1ncsc1C(=O)NCc1ccc(N2CCCC2=O)cc1 | 0 | 3 | -2 | 0 | 0 | 16227*
O=C(O)c1ccc(S(=O)(=O)Nc2ccc3c(c2)OCCO3)cc1 | -4 | ? | 31* | 1 | 7 | 3498
CCn1cc(S(=O)(=O)Nc2ccc(Cl)cc2F)cn1 | 2 | 10 | 0 | 3 | 0 | 5568
O=C1C2C3c4ccccc4C(c4ccccc43)C2C(=O)N1/N=C/c1cccc(O)c1 (stereo unspecified) | -2 | -4 | -3 | 6 | 1 | 17348*
CC(CN1CCC(n2nccc2NC(=O)CCCc2ccccc2)CC1)c1ccccc1 (stereo unspecified) | -1 | 4 | 1 | -4 | 1 | 8707
SMILES | BoNT A protease | BoNT-F LC inh | Anthrax LF prot | MazF activator | PfHsp40 yeast | Bead autofluor
CCN(CC)CCn1c2c(c(SCC(=O)Nc3ccccc3Cl)nc1=O)CCC2 | 1 | 8 | -3 | 0 | 0 | ?
Cc1c(C(=O)O)oc2c1C(O)CC(C)(C)C2 (stereo unspecified) | -1 | -2 | -2 | 2 | 1 | 16667*!
CCS(=O)(=O)NCc1ccc2c(c1)cc(C)n2C | 10 | -116 | -72 | 19 | 0 | 4442
Cc1ccc(N2C(=O)NC(=O)C3(Cc4ccccc4N4CCCC43)C2=O)cc1 (stereo unspecified) | ? | 2 | 2 | -2 | 0 | 19892*
CCCn1c(SCC(=O)NC(C)(C)C)nnc1-c1ccco1 | 1 | -10 | -7 | 4 | 0 | 4753
Cc1ccc(CNC(=O)CN2NS(=O)(=O)c3ccccc3C2=O)cc1 | 0 | -3 | 4 | 1 | . | 4107
O=C(CCOc1ccc(F)cc1)Nc1nccs1 | 0 | ? | 21 | 6 | -1 | 3893
COc1ccc(NC(=O)C(CC(=O)O)Cc2ccccc2)cc1 (stereo unspecified) | 2 | 3 | 4 | -2 | 1 | 22396*
COc1ccc(C2=Nn3c(nnc3-c3ccccn3)SC2)cc1 | ? | -2 | -2 | 6 | -2 | 24133*
O=C(C1CC(=O)N(c2ccccc2)C1)N1CCCCCC1 (stereo unspecified) | 0 | 10 | -1 | 1 | 1 | 5403
COc1ccc(C(=O)OC(C)C(=O)NC2CCCCC2C)cc1S(=O)(=O)N1CCOCC1 (stereo unspecified) | 0 | -2 | 1 | 1 | 2 | 6099
CCCCCC(=O)N1CCN(CCN=CC2=C(O)CC(c3ccco3)CC2=O)CC1 (stereo unspecified) | 0 | -4 | 9 | -5 | -1 | ?
CCN1C(=O)c2cccc3c(NC(=O)c4ccc5c(c4)OCCO5)ccc1c23 | 0 | -3 | -1 | 95* | 1 | 4221
CCOC(=O)C1=C(N)OC2=C(C(=O)CCC2)C1c1cccnc1 (stereo unspecified) | 0 | -10 | -1 | -11 | -1 | 2242
Cc1cc(=O)oc2cc(OCC3CC(c4ccc(Br)cc4)=NO3)ccc12 (stereo unspecified) | 2 | 2 | -2 | -12 | 0 | 19620*
Cc1nc(NC(=S)NC(=O)c2ccccc2)sc1C(=O)N(C)C | 1 | 1 | -3 | 3 | -1 | 21936*
CCOC(=O)c1c(C)[nH]c(C(=O)OCC(=O)N(C)CC(=O)Nc2ccccc2Cl)c1C | 3 | ? | 2 | -4 | 1 | ?
Fc1ccc(C2CC(c3ccco3)=NN2c2ccccc2)cc1 (stereo unspecified) | 0 | -5 | -1 | -2 | -1 | 3720
FC(F)(F)c1cc(-c2ccco2)nc(N2CCN(c3ccccc3)CC2)n1 | -6 | -7 | -4 | 5 | 1 | 25233*
COc1ccc(OC)c(-c2csc(NC(=O)c3ccc(F)cc3)n2)c1 | . | . | . | 5 | 3 | .
O=C(Oc1ccc(-c2cnc3ccccc3n2)cc1)c1ccco1 | -2 | -4 | 1 | -8 | 0 | 20475*
O=C(Nc1ccccc1N1CCN(C(=O)c2ccc(Cl)cc2)CC1)c1cc2ccccc2o1 | 1 | 7 | 2 | -10 | ? | 4183
Cc1nnc(SCC(=O)N2CCCc3ccccc32)[nH]c1=O | 1 | 0 | -2 | -1 | 0 | 16177*

Source: PubChem BioAssay (several laboratories)
